Where “and” joins values, the source holds several entries; their conditions need not be identical. Equal entries are not always repeated. Screen size: about 5,500 compounds; about 2,000 (36%) were called active. Another 18% or so got no clear call; they are omitted. No stated cut-off is given here; in the data, active means normalized growth mostly below about 0.91 (no sharp cut-off); inconclusive means no clear call, values can overlap the other calls; inactive means mostly above about 0.92. The list shows a part of the results.
Test: chemical genetic growth profiling, strain panel (AID 1159580);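 further: tested at 20 µM; growth read once vehicle control cultures reached saturation at 30 °C; 1 = growth at the plate median or of vehicle wells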
Settings: S. cerevisiae deletion strains, growth OD

Measured: normalized growth

NS(=O)(=O)c1cc2c(cc1Cl)NC(C(Cl)Cl)NS2(=O)=O (configuration not stated)
inactive: locus YAL021C, strain ccr4, stronger effect = lower value 0.977 | locus YAL026C, strain drs2, stronger effect = lower value 0.968 | locus YAL030W, strain snc1, stronger effect = lower value 0.978 | locus YBL061C, strain skt5, stronger effect = lower value 0.985 | locus YBR009C, strain hhf1, stronger effect = lower value 0.919 | locus YBR021W, strain FUR4, stronger effect = lower value 1.01 | locus YBR023C, strain chs3, stronger effect = lower value 0.978 | locus YBR171W, strain sec66, stronger effect = lower value 0.972 | locus YBR229C, strain ROT2, stronger effect = lower value 1.01 | locus YBR231C, strain swc5, stronger effect = lower value 0.979 | locus YBR279W, strain paf1, stronger effect = lower value 0.984 | locus YCL011C, strain gbp2, stronger effect = lower value 0.96 | locus YCL016C, strain dcc1, stronger effect = lower value 0.967 | locus YCL029C, strain bik1, stronger effect = lower value 1.02 | locus YCL069W, strain vba3, stronger effect = lower value 0.988 | locus YCR088W, strain abp1, stronger effect = lower value 0.96 | locus YDL005C, strain med2, stronger effect = lower value 0.974 | locus YDL035C, strain GPR1, stronger effect = lower value 0.991 | locus YDL040C, strain nat1, stronger effect = lower value 0.986 | locus YDL074C, strain BRE1, stronger effect = lower value 1.01 | locus YDL101C, strain DUN1, stronger effect = lower value 1 | locus YDL134C, strain PPH21, stronger effect = lower value 1.02 | locus YDL185W, strain tfp1, stronger effect = lower value 1.02 | locus YDL192W, strain arf1, stronger effect = lower value 1.02 | locus YDR001C, strain nth1, stronger effect = lower value 0.957 | locus YDR069C, strain doa4, stronger effect = lower value 0.989 | locus YDR101C, strain arx1, stronger effect = lower value 1.01 | locus YDR137W, strain rgp1, stronger effect = lower value 0.97 | locus YDR150W, strain NUM1, stronger effect = lower value 1.01 | locus YDR159W, strain sac3, stronger effect = lower value 0.918 | locus YDR162C, strain NBP2, stronger effect = lower value 1.01 | locus YDR195W, strain ref2 0.992 | locus YDR297W, strain sur2, stronger effect = lower value 0.984 | locus YDR318W, strain mcm21, stronger effect = lower value 1.02 | locus YDR334W, strain swr1, stronger effect = lower value 0.979 | locus YDR335W, strain msn5, stronger effect = lower value 0.963 | locus YDR388W, stronger effect = lower value 1.02 | locus YDR392W, strain spt3, stronger effect = lower value 0.917 | locus YDR502C, strain sam2, stronger effect = lower value 1.01 | locus YEL003W, strain gim4, stronger effect = lower value 0.976 | locus YEL037C, strain rad23, stronger effect = lower value 0.98 | locus YEL061C, strain CIN8 (second series), stronger effect = lower value 0.971 | locus YEL061C, strain CIN8, stronger effect = lower value 1.01 | locus YER015W, strain faa2, stronger effect = lower value 0.977 | locus YER016W, strain bim1, stronger effect = lower value 0.926 | locus YER110C, stronger effect = lower value 1.02 | locus YER111C, strain swi4, stronger effect = lower value 0.982 | locus YER155C, strain BEM2 (second series), stronger effect = lower value 1.03 | locus YER155C, strain BEM2, stronger effect = lower value 1.01 | locus YER167W, strain BCK2, stronger effect = lower value 1.01 | locus YFR010W, strain ubp6, stronger effect = lower value 0.984 | locus YGL078C, strain dbp3, stronger effect = lower value 1.01 | locus YGL086W, strain mad1, stronger effect = lower value 1.01 | locus YGL167C, strain pmr1, stronger effect = lower value 0.963 | locus YGL173C, strain kem1, stronger effect = lower value 0.998 | locus YGL227W, strain vid30, stronger effect = lower value 0.98 | locus YGL240W, strain doc1, stronger effect = lower value 0.99 | locus YGL248W, strain PDE1, stronger effect = lower value 0.997 | locus YGL253W, strain hxk2, stronger effect = lower value 0.976 | locus YGR135W, strain pre9, stronger effect = lower value 1.01 | locus YGR252W, strain gcn5, stronger effect = lower value 0.991 | locus YHR013C, strain ard1, stronger effect = lower value 0.914 | locus YHR027C, strain rpn1, stronger effect = lower value 0.975 | locus YHR030C, strain SLT2, stronger effect = lower value 1.01 and 0.993 | locus YHR079C, strain IRE1 (second series), stronger effect = lower value 1.01 | locus YHR079C, strain IRE1, stronger effect = lower value 0.989 | locus YHR094C, strain hxt1, stronger effect = lower value 1.01 | locus YHR129C, strain ARP1, stronger effect = lower value 0.993 | locus YHR142W, strain chs7, stronger effect = lower value 0.981 | locus YHR200W, strain rpn10, stronger effect = lower value 1.01 | locus YIL066C, strain RNR3, stronger effect = lower value 1.02 | locus YIL073C, strain SPO22, stronger effect = lower value 1.06 | locus YIL125W, strain kgd1, stronger effect = lower value 1.01 | locus YIR030C, strain dcg1, stronger effect = lower value 1.02 | locus YJL092W, strain hpr5, stronger effect = lower value 0.987 | locus YJL095W, strain BCK1 (second series), stronger effect = lower value 0.973 | locus YJL095W, strain BCK1, stronger effect = lower value 0.991 and 0.983 | locus YJL115W, strain asf1, stronger effect = lower value 0.963 | locus YJL129C, strain trk1, stronger effect = lower value 0.968 | locus YJL134W, strain LCB3, stronger effect = lower value 1.01 | locus YJL154C, strain vps35, stronger effect = lower value 0.978 | locus YJL164C, strain tpk1, stronger effect = lower value 0.94 | locus YJL166W, strain qcr8, stronger effect = lower value 0.993 | locus YJL168C, strain set2, stronger effect = lower value 1.01 | locus YJL187C, strain SWE1 (second series), stronger effect = lower value 1.01 | locus YJR043C, strain POL32, stronger effect = lower value 1 | locus YJR066W, strain TOR1, stronger effect = lower value 0.931
